# Results from PubChem BioAssay (EPA / NIEHS).
# More than one record can exist for a structure, and the calls need not agree. Active and inactive are the calls of the source. The calls were made as follows: active = hit-call score of the fitted dose curve at least 0.9, where 1 is the maximum; inactive = score below 0.9.
# Read-out: Epidermal growth factor receptor (EGFR), EGFR (gene 1956)
# Assay: BSK_hDFCGF_EGFR: BioMAP Diversity Plus: hDFCGF Assay for Epidermal growth factor receptor (EGFR) Biomarker Activity (AID 2283057)
# Conditions: primary human foreskin fibroblasts; actives raise or lower the signal
# Protocol: BSK_hDFCGF is a cell-based, multiplexed-readout assay that uses foreskin fibroblast, a human skin primary cell, with measurements taken at 24 hours after chemical dosing in a 96-well plate.BSK_hDFCGF_EGFR is an assay component measured in the BSK_hDFCGF assay. It measures EGFR antibody related to regulation of gene expression using ELISA technology.Data from the assay component BSK_hDFCGF_EGFR was analyzed into 1 assay endpoint. This assay endpoint, BSK_hDFCGF_EGFR, was analyzed with bidirectional fitting relative to DMSO as the negative control and baseline of activity. Using a type of binding reporter, gain or loss-of-signal activity can be used to understand changes in the signaling as they relate to the gene EGFR. Furthermore, this assay endpoint can be referred to as a primary readout, because this assay has produced multiple assay endpoints where this one serves a signaling function. To generalize the intended target to other relatable targets, this assay endpoint is annotated to the kinase intended target family, where the subfamily is receptor tyrosine kinase.
# The levels of cell surface (or secreted, indicated by the prefix "s") biomarker endpoints were measured by ELISA. Overt cytotoxicity to cells in confluent adherent cultures (all systems other than the BT system) was assessed by measuring total protein levels using sulforhodamine B (SRB) staining in parallel cultures at the time of biomarker measurements, indicated as SRB endpoints. For proliferation assays for adherent cell types, individual cell types are cultured at sub-confluence and relative cell numbers quantified by SRB staining at time points optimized for each system (48 h: 3C and CASM3C systems; 72 h: BT and HDF3CGF systems; 96 h: SAg system). SRB was performed by staining cells with 0.1% SRB after fixation with 10% TCA and reading wells at 560 nm.Viability and proliferation of PBMC (T cells) was quantified by Alamar Blue reduction for the SAg and BT systems. For PBMC viability (referred to as PBMC Cytotoxicity within the assay endpoint names), cells were plated (75,000/well in a 96-well plate) and then chemical samples added for 1 h before addition of activators, SEB and TSST-1 (20 ng/mL final concentration each). Cells were incubated for 90 h. Then, Alamar Blue (20 uL/well) (Invitrogen, Cat DAL1100) was added for 6 h, and the plates were read with a fluorescence microplate reader at 546/580 nm (excitation/emission). For PBMC proliferation, cells were plated and activated as above but incubated for only 16 h prior to addition of Alamar Blue. Plates were read after 6 h.
SMILES,outcome,AC50
O=C(Cl)c1c(Cl)c(Cl)c(C(=O)Cl)c(Cl)c1Cl,inactive,
CC1(C)CC(O)CC(C)(C)N1[O],inactive,
c1ccc(Nc2cccc3ccccc23)cc1,inactive,32.5 µM (active)
CC/C=C\CCOC(=O)c1ccccc1O,inactive,
C=CC(=O)OCCCCCCOC(=O)C=C,inactive,
CCCCC1C(=O)N(c2ccccc2)N(c2ccccc2)C1=O,inactive,
Fc1ccc(Br)cc1,inactive,
CC(C)C(=O)OCCc1ccccc1,inactive,
Clc1cc(Cl)c(Cl)c(Cl)c1Cl,inactive,
CC(CCC(=O)O)(c1ccc(O)cc1)c1ccc(O)cc1,inactive,
CC=C(C)C=CC=C(C)C,inactive,
COC(OC)(C(=O)c1ccccc1)c1ccccc1,inactive,
CC(Cl)COP(=O)(OCC(C)Cl)OCC(C)Cl (stereo not given),inactive,
CCCCCC1=CCCC1=O,inactive,
CC(c1cc(C(C)(C)C)cc(C(C)(C)C)c1O)c1cc(C(C)(C)C)cc(C(C)(C)C)c1O,inactive,
COc1ccc(C(=O)/C(Br)=C\C(=O)O)cc1,inactive,29.1 µM (active)
CCOC(=O)/C=C\C(=O)OCC,inactive,
CCNc1nc(NC(C)(C)C)nc(OC)n1,inactive,
CCCC(C)C(=O)OCC (stereo not given),inactive,

SMILES,outcome,AC50
CCCCCCCCC(CO)CCCCCC (stereo not given),inactive,
Nc1ccc(C(=O)O)cc1,inactive,
C=CC(=O)OCC(C)OCC(C)OCC(C)OC(=O)C=C (stereo not given),,33.4 µM (active)
CC1=CC=C(C(C)C)CC1,inactive,
Oc1ccccc1Cc1ccccc1O,inactive,
C=CC(=O)NCOCCCC,inactive,
C=C(C)C(=O)OCCCCCCCCCCCC,inactive,
CCCCCCC=O,inactive,
C=CC(=O)OCCCCCCCC(C)C,inactive,
CCCCCCCO,inactive,
C1CNCCN1,inactive,
CCN1CN(CC)CN(CC)C1,inactive,
CCCCCCOC(=O)CCCCC(=O)OCCCCCC,inactive,
C=CC(=O)NC(C)(C)C,inactive,
O=C(Oc1ccccc1)c1ccccc1C(=O)Oc1ccccc1,inactive,
CCc1cccc(C)c1N(C(=O)CS(=O)(=O)O)C(C)COC (stereo not given),inactive,
c1ccc2c(c1)[nH]c1ccccc12,inactive,
CCOC(=O)C1=NN(c2ccc(Cl)cc2Cl)C(C)(C(=O)OCC)C1 (stereo not given),inactive,
C[N+](C)(C)CCCNS(=O)(=O)C(F)(F)C(F)(F)C(F)(F)C(F)(F)C(F)(F)C(F)(F)C(F)(F)C(F)(F)F,inactive,
